PubChem BioAssay (NCI)
This is part of a sample that, as a whole, favours compounds with a hit. Of some 79,000 tested, about 15% had one in any assay. A number with no mark means an inactive call. The source made the active and inactive calls. No stated cut-off is given here; in the data, active means growth inhibition above about 70%; inactive means the rest.

Key:
[1] = NCI Yeast Anticancer Drug Screen. Data for the rad50 strain (AID 155);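 further: 0% = growth of vehicle-only cultures of the same strain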; settings: S. cerevisiae rad50 strain growth inhibition; at 50.0 µM; stronger effect = higher value
Outline: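 Compounds were tested on a yeast strain with an engineered DNA damage repair alteration; the reported value is growth inhibition normalised to vehicle treatment.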

[2] = NCI Yeast Anticancer Drug Screen. Data for the mec2-1 strain (AID 157); settings: S. cerevisiae mec2-1 strain, at 50.0 µM, stronger effect = higher value
Outline: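 Growth inhibition is read against vehicle-treated controls after compound exposure of the mec2-1 yeast strain, which is defective in DNA damage repair or cell cycle control.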

[3] = NCI Yeast Anticancer Drug Screen. Data for the sgs1 mgt1 strain (AID 161);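 further: 0% = growth of cultures given vehicle only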; settings: S. cerevisiae sgs1 mgt1 strain, at 50.0 µM, stronger effect = higher value
Outline: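 Growth of a repair-deficient yeast mutant was monitored after compound treatment and expressed as inhibition relative to vehicle-treated cultures.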

[4] = NCI Yeast Anticancer Drug Screen. Data for the cln2 rad14 strain (AID 165);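 further: 0% = growth equal to vehicle treated cultures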; settings: S. cerevisiae cln2 rad14 strain, at 50.0 µM, stronger effect = higher value
Outline: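 Growth inhibition, relative to vehicle-treated controls, is the read-out. The test organism is a yeast strain with defined genetic alterations, cln2 rad14.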

[5] = NCI Yeast Anticancer Drug Screen. Data for the bub3 strain (AID 167); settings: S. cerevisiae bub3 mutant strain, at 50.0 µM, stronger effect = higher value
Outline: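 Growth of a checkpoint-deficient yeast mutant is measured after compound exposure. Values represent inhibition relative to vehicle.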

[6] = NCI Yeast Anticancer Drug Screen. Data for the mlh1 rad18 strain (AID 175); settings: S. cerevisiae mlh1 rad18 strain growth inhibition; at 50.0 µM; stronger effect = higher value
Outline: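 Cells of a genetically altered yeast strain, deficient in DNA damage repair, were treated with compound. Their growth was then compared with that of vehicle-treated cultures to give inhibition.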

| SMILES | growth inhibition [1] | growth inhibition [2] | growth inhibition [3] | growth inhibition [4] | growth inhibition [5] | growth inhibition [6] |
| --- | --- | --- | --- | --- | --- | --- |
| c1ccc(C[n+]2ccc3c(c2)CCCC3)cc1 | -1% | -13.2% | 27.8% | 17.3% | 19.1% | 6.4% |
| CCOC(=O)NC(Nc1ccc(Cl)cn1)(C(F)(F)F)C(F)(F)F | -25.9% | -12.5% | -52.5% | -25.3% | -21.6% | -76.2% |
| COc1cc(C(=O)N(C)N(C)C)cc(OC)c1OC | 6.6% | -9.6% | 13.4% | 10.9% | -2.85% | -5.6% |
| COc1cccc(N2CCN(CC(O)COc3ccc(N)cc3)CC2)c1 (stereo unspecified) | 36.1% | 25.1% | 31.9% | 30.6% | 25.1% | 44% |
| N#CC(/C(=N/NC(N)=S)C(=O)Nc1cccc(Cl)c1)c1ccccc1 (stereo unspecified) | -23.9% | 13.8% | 10.4% | 18.3% | 12.9% | 31.2% |
| CCOC(=O)C1(C(=O)OCC)CC(CCC#N)(CCC#N)C(=O)C(CCC#N)(CCC#N)C1 | -2.15% | -5.5% | 1.55% | -3.1% | -11.4% | -26.8% |
| CCN(c1ccccc1C(=O)O)S(=O)(=O)c1ccc(C)cc1 | 1.9% | -1.95% | 23.2% | 27.6% | 22% | 11.9% |
| CC[N+]1(C)CCC(CN2c3ccccc3Sc3ccccc32)C1 (stereo unspecified) | 31.4% | 22.6% | 38.5% | -2.65% | 6% | 43.3% |
| O=C(ON(Cc1ccccc1)Cc1ccccc1)c1ccccc1 | -7.8% | 1.95% | 20.4% | -14.8% | 28.1% | 10.8% |
| CCOc1ccc(/C=C2\N=C(c3ccccc3)OC2=O)cc1OC | 8.5% | 12.5% | 4% | 0.75% | 5.85% | 2.4% |
| CN(C)S(=O)(=O)Oc1ccccc1N | 5.9% | -4.5% | 20.9% | 18.7% | -5.15% | 15.8% |
| O=S1(=O)CC(N2CCCCC2)C2=C(O1)c1ccccc1N(c1ccccc1)C2 (stereo unspecified) | 1.8% | -16.9% | -11.1% | 16.9% | -0.4% | -26.1% |
| C=CC(=O)OCC(C)(C)[N+](=O)[O-] | 18.4% | 15.7% | 12.8% | 2.35% | -3.65% | 1.55% |
| COc1ccc2c(c1)C1(C)CCCC(C)(C(N)=O)C1CC2 (stereo unspecified) | 0.1% | -15.8% | -8.05% | 8.95% | -12.2% | -24.7% |
| NC(C(=O)O)c1ccccc1C(=O)O (stereo unspecified) | -21.4% | -19.9% | -13.4% | 0.8% | -7.8% | -21.9% |
| S=C(Cc1cccc2ccccc12)N1CCN(c2ccc(Cl)cc2)CC1 | -17% | -2.3% | -16% | -7.9% | -9.95% | -0.55% |
| Nc1ccc2[nH]c(=S)sc2c1 | 11.2% | 16.4% | -7.2% | -1.6% | -0.65% | 3.35% |
| C#CC(CCC)NCCCC (stereo unspecified) | 16.2% | -8.95% | -8.8% | 3.05% | -4.9% | -1.95% |
| CCCCCCC(/C=C/c1ccc(Cl)c(Cl)c1)=N\Nc1ccccc1 | 3.55% | -15.9% | 14.8% | -19.7% | -4.3% | -12.3% |
| CCOc1c(N=Nc2ccccc2Cl)c(C)nn1C(N)=S | -14.2% | 8.7% | 45.5% | -2.25% | 53.4% | 49.4% |
| c1cc[n+](Cc2ccc3ccccc3n2)cc1 | -0.95% | -5.5% | -5.85% | -27.4% | -2.2% | 28.9% |

| SMILES | growth inhibition [1] | growth inhibition [2] | growth inhibition [3] | growth inhibition [4] | growth inhibition [5] | growth inhibition [6] |
| --- | --- | --- | --- | --- | --- | --- |
| Cc1nnc2c3[nH]c4ccccc4c3c(Cl)nn12 | -3.3% | -7.25% | 3.55% | -52.2% | -10.8% | -11.1% |
| CCN(CC)c1ccc(/C=C2\CCc3ccc([N+](=O)[O-])cc3C2=O)cc1 | 1.95% | -14.7% | 6.2% | -3.75% | 3.8% | -7.95% |
| COc1ccc2ccccc2c1I | 18.4% | 1.4% | 2.75% | 10.7% | 23.6% | 9.45% |
| CC(O)(c1ccccc1)C1CC1c1ccccc1 (stereo unspecified) | 29.9% | -3.5% | 20.8% | -17.2% | -12.5% | 6.3% |
| O=C(NC(=O)c1c(F)cccc1F)Nc1ccc(Cl)nc1 | 8.75% | 5.95% | -0.2% | 2.3% | 21.9% | 10.1% |
| CCCCN(C=O)CCCC | 20.7% | 17.3% | 17.4% | 9.45% | 4.75% | 3.7% |
| CCCNCC(O)COc1ccc2c3c(c(=O)oc2c1)CCC3 (stereo unspecified) | 1.15% | 10.8% | -23.9% | -8.25% | -29.8% | -15.8% |
| O=C1NC(CO)C(=O)NC1CO (stereo unspecified) | 3.7% | -4.4% | -12.2% | -2.75% | 0.25% | -4.8% |
| Cc1ccc(NC(=O)C2C3CC4OC(=O)C2C4C3)cc1 (stereo unspecified) | -10.6% | -4.45% | 11.5% | 0.55% | 18.6% | -16.6% |
| CC(C)CCCC(C)C1CCC2(C)C3=C(CCC12C)C1(C)CCC(=O)C(C)(C)C1CC3 (stereo unspecified) | 73.1% (active) | 57.2% | 83.5% (active) | 44.5% | 14.6% | 34% |
| Cn1cnc2nc(N)[nH]c(=O)c21 | 37.2% | 6.45% | 2.5% | -14.4% | -0.95% | 13.7% |
| Cc1nc2ccc(S(=O)(=O)Nc3ccccn3)cc2c(=O)n1NS(=O)(=O)c1ccccn1 | 42.6% | 12.1% | 12% | 22.8% | -14.2% | 26.4% |
| CN(C)[C@@H]1C(=O)C(C(=O)NCNc2cccc(C(=O)O)c2C(=O)O)=C(O)[C@@]2(O)C(=O)C3=C(O)c4c(O)cccc4[C@@](C)(O)[C@H]3C[C@@H]12 | 2.95% | 6.45% | 21.8% | -17.2% | -1.1% | 31.4% |
| O=C(c1ccccc1)n1c2ccccc2c2ccccc21 | 9.55% | -3.3% | 17.6% | -1% | 26.2% | 26.2% |
| C=CCN1C=CC=C/C1=C\C=C(/C#N)C(=O)OCC | 10.8% | 12.7% | 7.8% | -15.2% | -8.65% | 7.35% |
| O=C(O)CSC(=S)c1ccccc1 | 16.4% | 19.8% | 4% | -5.7% | -15.8% | -12.9% |
| Cc1cc(NS(=O)(=O)c2ccc(NC(=O)c3cccn4c(=O)c5ccccc5nc34)cc2)no1 | -24.6% | 3.7% | -44% | 0.8% | -14.7% | -8.8% |
| CCC(=O)OCC1OC(Oc2ccc(N=Nc3ccccc3)cc2)C(OC(=O)CC)C(OC(=O)CC)C1OC(=O)CC (stereo unspecified) | 18.9% | 3.4% | 34% | 1.35% | 12.9% | 28.2% |
| CN(C)c1nc(=Nc2ccc3c(c2)OCO3)ss1 | 30.5% | 24.4% | 54% | 34.1% | 16.9% | 50.2% |
| O=C(O)C1C2CCC(O2)C1C(=O)Nc1cccc2cccnc12 (stereo unspecified) | 15.3% | 12.4% | -10.2% | -1.15% | 22.5% | 17.8% |
